Among all 2,300 compounds or so, about 1,400 (61%) were called active. Roughly 29% stayed inconclusive and do not appear here. The set was probably picked from earlier hits. This is one part of the list. Unmarked numbers belong to inactive results. The call rests on the fitted dose curve; in most records, active means well fitted inhibition curve with a large enough effect; inconclusive means small, poorly fitted or top-dose-only effect, or effect the other way; inactive means no such curve, though single readings can be large or run the other way.
Assay: Confirmation screen for delayed death inhibitors of the malarial parasite plastid, 96 hour incubation; further: nearly all actives have a fitted effect of over 60% in size
Settings: P. falciparum luciferase growth in erythrocytes; series mostly up to 28.7 µM; activity change, negative = inhibition: at the top concentration
Summary of the method: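 Two-generation (96 h, 37 C) exposure of P. falciparum carrying an integrated firefly luciferase reporter in erythrocytes, 0.1% parasitemia and 2% hematocrit final, Albumax-supplemented RPMI. Luminescence decrease measures growth inhibition.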
On the % scale 0 is the no-effect control and ±100 the full control effect; potency means the concentration at half of the fitted maximal effect.

Compound	Potency	activity change, negative = inhibition [%]
CCOc1cc(/C=C2\COc3ccccc3C2=O)ccc1OCC(=O)N(C)C	12.6 µM (active)	–
Cc1ccc(-n2ncc3c2CC(C)(C)CC3NC(=O)c2c(C)noc2C)cc1 (centres undefined)	12.6 µM (active)	–
CC(C)C[C@H](NC(=O)c1nc[nH]c1C(=O)N(C)Cc1ccccc1)C(=O)OC(C)(C)C	10 µM (active)	–
OC(CN1C2=NCCN2c2ccccc21)c1ccc2c(c1)OCO2 (centres undefined)	2.51 µM (active)	–
CC(C)C[C@H](NC(=O)c1[nH]cnc1C(=O)N[C@@H](Cc1ccccc1)C(=O)OC(C)(C)C)C(=O)OC(C)(C)C	6.31 µM (active)	–
CC(C)C[C@H](NC(=O)c1nc[nH]c1C(=O)N1CCN(C(=O)OC(C)(C)C)CC1)C(=O)OC(C)(C)C	15.8 µM (active)	–
COc1ccc(C2CC(c3cccs3)=NN2C(=O)CSc2nnc(N)s2)cc1OC (centres undefined)	11.2 µM (active)	–
O=C(CCC1CCCCC1)NCCN1C2=NC[C@H](Cc3ccccc3)N2C[C@H]1Cc1ccc(O)cc1	6.31 µM (active)	–
COc1cc(C(=O)Nc2ccc(S(=O)(=O)Nc3cc(C)on3)cc2)cc(OC)c1OC	–	-8.04
COc1ccc(-c2nnc3ccc(SCC(=O)Nc4nc5ccc(C)cc5s4)nn23)cc1OC	0.158 µM (active)	–
Clc1ccc2nc(-c3ccccn3)c(Nc3ccc4c(c3)OCO4)n2c1	10 µM (active)	–
CCC(=O)OC1C(N(C)C)CC(C)O[C@H]1O[C@H]1[C@H](C)[C@@H](O[C@H]2CC(OC)[C@@H](O)C(C)O2)[C@H](C)C(=O)O[C@@H](CC)[C@](C)(O)[C@@H](O)[C@H](C)C(=O)[C@@H](C)C[C@]1(C)O (some centres undefined)	10 µM (active)	–
Cc1cc(C)c(OCC(O)CNC(C)(C)C)c(C)c1 (centres undefined)	7.08 µM (active)	–
Cc1ccc(CS(=O)(=O)Cc2ccc(C(=O)NC3CCCC3)o2)cc1	10 µM (active)	–
C=CCNC(=O)c1onc(CSc2ccc(F)c(F)c2)c1C(=O)O	–	-32.6
COc1ccc(CCNS(=O)(=O)c2ccc(Br)s2)cc1	–	-25.4
CC1=C(C(=O)NC2CC(C)(C)Cc3c2cnn3-c2ccc(C)cc2)OCCO1 (centres undefined)	11.2 µM (active)	–
CCCn1c(=NC(=O)CCS(=O)(=O)c2ccccc2)sc2cc(S(N)(=O)=O)ccc21	12.6 µM (active)	–
COc1ccc(-c2cc(C(=O)N/N=C/c3ccc4c(c3)OCO4)c3ccccc3n2)c(OC)c1	11.2 µM (active)	–
CC(C)CCSc1nc(N)c(C#N)cc1C#N	5.62 µM (active)	–
O=C(NC(=C(Cl)Cl)S(=O)(=O)c1ccc(Cl)cc1)c1ccccc1	–	-22.7
CC(=O)c1cccc(NC(=O)CSc2ccc(-c3sc(C)nc3C)nn2)c1	12.6 µM (active)	–
CCCCN(C)C(=O)C1CCC(CNS(=O)(=O)c2ccc3c(c2)CC(C)N3C(=O)C2CC2)CC1 (centres undefined)	5.62 µM (active)	–
Cc1ccccc1NC(=O)Cc1nnc(SCC(=O)NC2CCCCC2)n1C	–	-11.3
O=C(Cc1cn2ccsc2n1)Nc1nc2c(s1)CCCC2	–	8.57

Compound	Potency	activity change, negative = inhibition [%]
O=C(Nn1c(-c2ccccc2)nc2ccccc2c1=O)c1ccco1	–	22.9
COc1cccc(NC(=O)CSc2nc3n[nH]c(C)c3c(=N)n2-c2cccc(OC)c2)c1	6.31 µM (active)	–
Cc1ccccc1C1c2[nH]c3ccccc3c2CCN1Cc1cccn1-c1ncccn1 (centres undefined)	14.1 µM (active)	–
Cc1ccc(Nc2cc(C)c3ccc(O)cc3n2)cc1C	0.126 µM (active)	–
O=C1C(Cl)=C(NC2CCCCC2)C(=O)N1c1ccc(Cl)cc1	12.6 µM (active)	–
COc1ccc(NC2CCCN(C(=O)CCc3ccncc3)C2)cc1OC (centres undefined)	–	-18.3
Cc1cccc(N2CCN(C(=O)C3CCN(c4ncnc5c4nc4n5CCCCC4)CC3)CC2)c1C	11.2 µM (active)	–
O=C(Nc1ccccc1)N1CCC(O)(c2cccc(C(F)(F)F)c2)CC1	12.6 µM (active)	–
C=CCSC(=C(C#N)C#N)c1cc2c([nH]1)CCCC2	4.47 µM (active)	–
Cc1nn(C)c(C)c1C(C)NC(=O)c1ccc(OC2CCN(Cc3ccccn3)CC2)cc1 (centres undefined)	–	-14.3
CC1(C)Cc2nc(-c3ccccc3)nc(SCC(O)CO)c2CO1 (centres undefined)	12.6 µM (active)	–
COc1ccc(Nc2nnc(-c3ccc(C)cc3)c3ccccc23)cc1C(=O)N1CCCCC1	0.251 µM (active)	–
CCOc1cc(/C=C/C(=O)Nc2ccc(C(=O)NCCN(CC)CC)cc2)ccc1OCC(C)C	2 µM (active)	–
COC(=O)C1=CN(Cc2ccc(F)cc2)C=C(C(=O)OC)C1c1ccc(O)c(OC)c1	10 µM (active)	–
COc1ccc(-c2cc(C)no2)cc1S(=O)(=O)Nc1cccc(CN2CCCC2)c1	12.6 µM (active)	–
Cn1c(SCC(=O)N2CCCCCC2)nc2c(c1=O)SCC2	8.91 µM (active)	–
CCCCCCCCC[n+]1cccc2c3ccccc3ccc21	0.158 µM (active)	–
CC(C)CNC(=O)C(=O)Nc1cc2c3c(c1)C(C)C(=O)N3CCC2 (centres undefined)	14.1 µM (active)	–
COc1ccccc1NC(=O)c1ccc2nc(-c3ccccc3)c(-c3ccccc3)nc2c1	–	2.71
Cc1cc(=O)n2nc(N3CCCC(C(=O)NCc4ccc(Cl)cc4)C3)sc2n1 (centres undefined)	11.2 µM (active)	–
Cc1ccc(CCNC(=O)C2CCN(S(=O)(=O)c3ccc4c(c3)NC(=O)CO4)CC2)cc1	10 µM (active)	–
CSc1ccccc1OCc1cc(C(=O)N(C)CCc2c(C)n[nH]c2C)no1	10 µM (active)	–
CCC(CC)N1CCN(Cc2nc3ccc([N+](=O)[O-])cc3c(=O)n2-c2ccccc2F)CC1	–	-22.7
CCCNC(=O)COc1coc(CN2CCN(c3cccc(Cl)c3)CC2)cc1=O	10 µM (active)	–
Cc1ccc(CNS(=O)(=O)c2ccc(C)s2)cc1	–	25.7

Compound	Potency	activity change, negative = inhibition [%]
Cc1ccc(NC(=O)/C(=C\c2ccc([N+](=O)[O-])cc2)NC(=O)c2ccccc2)cc1	2.82 µM (active)	–
CC(NC(=O)CCl)c1ccccc1Br (centres undefined)	0.794 µM (active)	–
CN(C)c1ccc(CNc2ncnc3sccc23)cc1	–	-14.9
Cc1c(C(c2ccc(Br)cc2)c2c(C)n(C)n(-c3ccccc3)c2=O)c(=O)n(-c2ccccc2)n1C	11.2 µM (active)	–
CCN(CC)S(=O)(=O)c1ccc(N2CCOCC2)c(NC(=O)C2CSC3(C)CCC(=O)N23)c1 (centres undefined)	5.62 µM (active)	–
O=C(Nc1ccc2c(c1)CCCN2C(=O)c1ccco1)c1cc([N+](=O)[O-])ccc1Cl	14.1 µM (active)	–
O=C(/C=C/c1ccccc1Cl)c1ccc(O)cc1	10 µM (active)	–
Cc1c(CN2CCC(CO)(CCOc3ccccc3)CC2)[nH]c2ccc(Cl)cc12	5.62 µM (active)	–
Cc1cc(C)n(CC(O)COc2ccccc2)n1 (centres undefined)	0.891 µM (active)	–
Cn1c(CCn2ccccc2=O)nc2cc(NC(=O)COc3ccccc3)ccc21	10 µM (active)	–
O=C(N1CCOCC1)N1c2ccccc2Sc2ccccc21	–	-14.8
CC(=O)N1c2ccc(S(=O)(=O)NCCC(=O)NC3CCCC(C)C3C)cc2CC1C (centres undefined)	14.1 µM (active)	–
O=C(NC12CC3CC(CC(C3)C1)C2)c1ccc([N+](=O)[O-])o1	2.24 µM (active)	–
Cc1nnnn1/C(=C\c1ccccc1)C(=O)OCC(=O)N1CC2(C)CC1CC(C)(C)C2 (centres undefined)	10 µM (active)	–
CCOc1ccc(S(=O)(=O)N2CCN(C(=O)CCOc3ccccc3C)CC2)cc1	11.2 µM (active)	–
COc1cc(C(C)=O)ccc1OCC(O)CN1CCN(c2cc(C)cc(C)c2)CC1 (centres undefined)	14.1 µM (active)	–
COc1ccc(C2c3c(ncn(CCN4CCOCC4)c3=N)Oc3ccc4ccccc4c32)cc1OC (centres undefined)	2 µM (active)	–
CC(C)N1CCC(N2CCN(Cc3ccc(-c4ccc(Cl)cc4)o3)CC2CCO)CC1 (centres undefined)	5.01 µM (active)	–
COc1cccc(C(=O)NNc2c3ccccc3nc3ccccc23)c1	15.8 µM (active)	–
COc1ccc(Nc2nnc(-c3ccccc3)c3ccccc23)cc1C(=O)N1CCCCC1	2.82 µM (active)	–
O=c1cc(CSc2nc(NCc3ccccc3)c3ccccc3n2)nc2ccc(Cl)cn12	3.55 µM (active)	–
O=C1c2ccccc2-n2c1nc1ccccc1c2=O	0.501 µM (active)	–
Cc1onc(-c2c(Cl)cccc2Cl)c1C(=O)NC1CCCCC1	11.2 µM (active)	–
COc1ccc(C)cc1NC(=O)C(Sc1nnc(Nc2cc(C)ccc2OC)s1)c1ccccc1 (centres undefined)	14.1 µM (active)	–
O=C(Nc1ccc(N2CCOCC2)c(Cl)c1)c1cc2ccccc2o1	2.82 µM (active)	–

Compound	Potency	activity change, negative = inhibition [%]
O=C(CNC(=O)c1cccc(F)c1)N/N=C/c1ccc([N+](=O)[O-])s1	–	-105
CC(C)C[C@H](NC(=O)c1[nH]cnc1C(=O)N[C@@H](C)C(=O)OC(C)(C)C)C(=O)OC(C)(C)C	10 µM (active)	–
COC(=O)c1ccc(NC(=O)C[n+]2ccccc2C)cc1	12.6 µM (active)	–
Cc1ccc2c(c1)N(CCC(=O)NCc1ccco1)C(=O)CO2	–	-3.07
Cc1nn(C(C)C(=O)Nc2ccccc2Cl)c(=O)c2nn(-c3ccccc3)c(C)c12 (centres undefined)	10 µM (active)	–
CCOC(=O)C(C(=O)OCC)C(Nc1cccc(Br)c1)c1ccccc1 (centres undefined)	10 µM (active)	–
COc1ccccc1N1CCN(C(=O)c2noc(C(C)C)c2[N+](=O)[O-])CC1	8.91 µM (active)	–
O=C(O)CCCCCNc1nc(-c2ccccc2)nc2ccccc12	10 µM (active)	–
O=[N+]([O-])c1ccc(C(O)C[n+]2ccccc2)cc1 (centres undefined)	10 µM (active)	–
Cc1[nH]c2ccccc2c1/C=N/NC(=O)CNC(=O)Cc1ccccc1	–	-7.72
O=C(Nc1ccc(N2CCN(C(=O)c3ccco3)CC2)cc1)c1ccc(F)cc1	3.98 µM (active)	–
CCCN1CCC(NC(=O)CC2C(=O)NCCN2Cc2cccc(OC)c2)CC1 (centres undefined)	–	-2.53
CCOC(=O)c1c(-c2ccc(-c3ccccc3)cc2)csc1NC(=O)c1cccc(N2C(=O)CCC2=O)c1	2.24 µM (active)	–
COc1ccc(CN(C(=O)c2oc3ccc(F)cc3c2C)C2CCS(=O)(=O)C2)cc1 (centres undefined)	14.1 µM (active)	–
Nc1c(N(Cc2ccco2)C(=O)c2ccc(Br)cc2)c(=O)[nH]c(=O)n1Cc1ccccc1	–	-7.43
Cc1ccccc1C1=NC(C(F)(F)F)(C(F)(F)F)c2c(n(-c3ccc(F)cc3)c(=O)[nH]c2=O)N1	11.2 µM (active)	–
CN1c2ccccc2-c2nc3ccccc3n2C1c1cccs1 (centres undefined)	4.47 µM (active)	–
Cc1cc(C)nc(SCc2nnc(SCC(=O)Nc3nc(-c4ccccc4)cs3)n2C)n1	14.1 µM (active)	–
Cc1c(NC(=O)C(C)Sc2nccn2C)c(=O)n(-c2ccccc2)n1C (centres undefined)	–	-5.32
CCCCN(C)CCCNC(=O)c1cc(=O)[nH]c2ccc(S(=O)(=O)N3CCCCC3C)cc12 (centres undefined)	1.12 µM (active)	–
COC(=O)c1ccc(NC(=O)c2cccc(NC(=O)c3ccccc3)c2)cc1	7.94 µM (active)	–
CCC(C)NC(=O)c1cc(Cl)c(NC(=O)C2=C(C)OCCS2)cc1OC (centres undefined)	10 µM (active)	–
COc1ccc(/C=C/C(=O)c2ccccc2)cc1Cn1nnc2ccccc21	6.31 µM (active)	–
O=C(N/N=C(\CC(=O)c1cccs1)C(F)(F)F)c1ccncc1	–	-31.4

— PubChem BioAssay AID504848 (National Center for Advancing Translational Sciences (NCATS), 2011)
